Compounds with a hit are over-represented: about 28% of the library has one in this group of screens.
CYP2C19 activ: activators of human cytochrome P450 2C19 | recombinant CYP2C19, luciferin-H EGE luminescence; stronger effect = higher value; 0 = fully inhibited enzyme, 1 = untreated enzyme | activation factor at 5 µM | 96,000 tested, under 10 active | AID 1025;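 active = activation factor of at least 2 at 5 µM in the primary screen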;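 note: 0 = wells with 2.5 mM tranylcypromine and 1 = vehicle-only wells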
Target sequence (P33261 whole entry, looked up): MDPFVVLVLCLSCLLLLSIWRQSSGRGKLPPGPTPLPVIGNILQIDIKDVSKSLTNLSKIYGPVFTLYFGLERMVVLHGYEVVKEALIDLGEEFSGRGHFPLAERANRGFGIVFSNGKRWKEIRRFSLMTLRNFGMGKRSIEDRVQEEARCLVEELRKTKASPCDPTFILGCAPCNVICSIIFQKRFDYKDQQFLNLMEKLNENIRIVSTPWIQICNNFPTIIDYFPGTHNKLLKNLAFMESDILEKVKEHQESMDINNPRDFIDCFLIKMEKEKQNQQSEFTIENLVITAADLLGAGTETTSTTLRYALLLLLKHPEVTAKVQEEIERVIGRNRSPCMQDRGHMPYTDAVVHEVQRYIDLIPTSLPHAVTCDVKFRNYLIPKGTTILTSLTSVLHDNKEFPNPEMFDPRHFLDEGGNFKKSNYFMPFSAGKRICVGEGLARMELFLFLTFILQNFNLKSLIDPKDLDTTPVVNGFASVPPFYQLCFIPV
Mac1 fbg enh: CD11b/CD18-fibrinogen binding enhancement; P05107+P11215; K562 CD11b/CD18 adhesion to fibrinogen, ATPlite luminescence; activation, % at 10 µM; 93,000 compounds, 0.07% hits;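 active = 10 µM primary screen giving 50% or more activity, confirmed by 40% or more on retest at that dose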
CYP2C19 inh: human CYP2C19 inhibition; P33261; AID 778; CYP2C19 Supersomes, luciferin-H EGE luminescence, 30 min; 96,000 compounds, 21% hits; inhibition, % at 5 µM;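 active = CYP2C19 inhibition above a set limit at 5 µM in the primary screen, cut at about 50% in these data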;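 note: plate controls were negative control wells for no effect and 2.5 mM tranylcypromine positive control for full effect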
CYP2C9 act: activators of human CYP2C9. P11712. activation factor at 5 µM. recombinant CYP2C9, luciferin-H conversion, luminescence; stronger effect = higher value; factor 1 = untreated enzyme, 0 = blocked. AID 1024. 96,000 compounds, 1.4% hits;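 active = activation factor of 2 or more for CYP2C9 at a 5 µM dose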;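 note: 0 = sulfaphenazole-blocked wells and 1 = vehicle-only wells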
CD11b adhes inh: CD11b/CD18-fibrinogen binding inhibition. P05107+P11215. AID 1497. K562 CD11b/CD18 adhesion to fibrinogen, ATPlite luminescence; Mn2+ added to activate the integrin. 93,000 compounds, 0.54% hits. inhibition, % at 10 µM;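 active = primary inhibition of 50% or more at 10 µM, then 40% or more on retest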
CYP2C9 inh: human CYP2C9 inhibition; P11712; CYP2C9 Supersomes, luciferin-H conversion, luminescence; 96,000 compounds, 20% hits; inhibition, % at 5 µM;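 active = blocking of liver enzyme CYP2C9 beyond about 50% at 5 µM, limit read from the data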
* = called active by the depositor; . = not tested or not shown.

SMILES | CYP2C19 activ | Mac1 fbg enh | CYP2C19 inh | CYP2C9 act | CD11b adhes inh | CYP2C9 inh
C=CCn1c(C)cc(C(=O)CSc2nnc(Cc3ccccc3)o2)c1C | 1 | 1 | -1 | 1.4 | 4 | -43
O=C(CN1C(=O)c2ccccc2C1=O)OCC(=O)N1CCc2ccccc2C1 | 1.1 | -4 | -14 | 1.4 | 2 | -44
Cn1c(=O)c2c(ncn2CC(=O)N2CCc3ccccc3C2)n(C)c1=O | 1.2 | -2 | -19 | 1.1 | 1 | -13
CC1CC(C)CN(C(=O)COC(=O)CNS(=O)(=O)/C=C/c2ccccc2)C1 (stereo not given) | 0.9 | -1 | 10 | 1 | 31 | 0
CCc1cc(C(=O)COc2ccccc2F)c(O)cc1O | 0 | -8 | 96* | 0.4 | 84* | 60*
CC(=O)Nc1cccc(NC(=O)CCc2ccccc2)c1 | 0.9 | 1 | 7 | 0.9 | -6 | 10
CC1=C(C(N)=O)C(c2ccccc2)n2nc(-c3cccc(C)c3)nc2N1 (stereo not given) | 0.5 | -1 | 50* | 1 | 1 | -4
CCOc1ccc(-c2nc(N)ncc2-c2ccccc2)c(O)c1 | 0.9 | 1 | 12 | 0.7 | -9 | 27
CCn1c(SCC(=O)c2ccc3c(c2)Cc2ccccc2-3)nnc1-c1ccc(N)cc1 | 0.7 | 92* | 25 | 0.7 | 1 | 26
Cc1ccc2oc(=O)n(CCCOc3ccccc3)c2c1 | 0.1 | -1 | 94* | 0.5 | -12 | 46
CNC(=S)NCCc1ccc(OC)c(OC)c1 | 0.4 | -4 | 56* | 1 | 1 | 3
Cc1noc(C)c1COC(=O)c1cccnc1SCC(=O)Nc1ccc2c(c1)OCO2 | 0.7 | 1 | 28 | 0.3 | -4 | 74*
Cc1nc2cccc(C)n2c(=O)c1Cl | 1 | -1 | 1 | 1.1 | -2 | -14
c1cc(C(c2nnnn2C2CCCC2)N2CCOCC2)ccn1 (stereo not given) | 0.2 | 1 | 83* | 0.7 | 7 | 28
FC(F)(F)c1cc(-c2ccco2)nc(NCCc2ccccc2)n1 | 0.9 | . | 12 | 0.6 | . | 38
O=C(NCc1ccco1)c1ccccc1NS(=O)(=O)c1ccc2c(c1)OCCO2 | 0.4 | -5 | 56* | 1.6 | -17 | -61
CCOC(=O)c1cc(NC(=O)N2CCCCC2)c(C)nc1C | 0.9 | -4 | 11 | 1.1 | -2 | -10
Cc1ccc(S(=O)(=O)Nc2ccc3c(c2)nc2n3CCN(Cc3ccccc3)C2)cc1 | 0.2 | -2 | 83* | 0 | -2 | 96*
O=C1c2ccccc2C(=O)N1CSc1nnc(Nc2ccccc2F)s1 | . | 0 | . | . | -4 | .
COc1cc2c(cc1OC)C1=C(C#N)CN(C3CCCCC3)CN1CC2 | 0.3 | 6 | 68* | 0.5 | -11 | 52*
O=C(NCCSCc1ccc(Cl)cc1Cl)c1ccc(CN2CCOCC2)cc1 | 0.5 | -6 | 49 | 0.2 | 71 | 81*
COc1ccc(Cl)cc1CSc1n[nH]c(C)n1 | 0.1 | -1 | 88* | 0.8 | -5 | 15
CCOC(=O)c1cc(-c2ccc(C)cc2)n(CC(=O)NCc2ccco2)c1C | 0.2 | 0 | 83* | 0.2 | -7 | 77*
COC(=O)C1=C(C)NC(C)=C(C(=O)OC)C1c1ccc(N(C)C)cc1 | 0.2 | 1 | 84* | 0.3 | -14 | 70*
NS(=O)(=O)c1ccc(NC(=O)CSc2nnc(-c3cnccn3)n2-c2ccccc2)cc1 | 1.2 | -2 | -17 | 1.3 | 2 | -26
SMILES | CYP2C19 activ | Mac1 fbg enh | CYP2C19 inh | CYP2C9 act | CD11b adhes inh | CYP2C9 inh
CCOC(=O)c1cnc(-n2nc(C)cc2C)nc1NC | 0.7 | 2 | 31 | 0.7 | 36 | 26
Nn1c(Nc2ccccc2)nc2sc3c(c2c1=O)CCC3 | 0.3 | -1 | 75* | 0 | 32 | 98*
COc1ccc(-c2noc(CN(C(=O)c3c(-c4ccccc4Cl)noc3C)C(C)C)n2)cc1 | 0.4 | -4 | 62* | 0.4 | -8 | 57*
CCC1(c2cccc(Cl)c2)NC(=O)N(Cc2cc(C(=O)OC)c(C)o2)C1=O (stereo not given) | 0.4 | 1 | 62* | 1 | 13 | 0
O=C(Nc1ccc(Cl)c(Cl)c1)OCCNC(=O)c1cccc(Cl)c1 | 1 | 1 | 2 | 0.6 | -1 | 41
Cc1cc(C)n(CCCNCC(O)c2ccccc2)n1 (stereo not given) | 0.9 | -1 | 8 | 1 | 26 | 5
C#CCONC(=O)c1cc(OCC(F)(F)F)ccc1OCC(F)(F)F | 0.4 | . | 61* | 0.8 | . | 21
c1ccc(OCCCc2nc(-c3cccnc3)no2)cc1 | 0.4 | -3 | 64* | 0.7 | -7 | 35
O=C(Nc1cccnc1)c1cccc(S(=O)(=O)N2CCOCC2)c1 | 0.9 | 0 | 10 | 0.9 | 0 | 8
COc1cc(C(=O)NCc2ccco2)c(Br)c(OC)c1OC | 0.6 | 10 | 39 | 1.1 | -14 | -13
O=C(OCc1nnc(-c2ccccc2)o1)c1ccc(S(=O)(=O)NCc2ccco2)cc1 | 0.9 | . | 8 | 0.3 | . | 70*
CCCCn1cnc2sc3c(c2c1=N)CCCC3 | 0.4 | -2 | 60* | 1 | -4 | -1
Cc1cc2c(cc1C)CSC(c1ccccc1OC(=O)C(C)(C)C)SC2 | 0.7 | 1 | 27 | 0.5 | -40 | 52*
O=C(Nc1ccccc1Sc1ccccc1)c1ccccc1 | 0.1 | 0 | 86* | 0.2 | 3 | 77*
COc1cc2c(cc1OC)C(c1ccc(-c3ccc(Cl)c(Cl)c3)o1)=NCC2 | 0.2 | 1 | 83* | 0.1 | 0 | 95*
COCCNC(=O)C(c1ccco1)N(C(=O)Cn1nnc2ccccc21)c1ccc(C)cc1C (stereo not given) | 0.8 | 7 | 20 | 0.9 | -29 | 9
C=C1N(CCCCCC(=O)O)C(=O)OC12CCCCC2 | 1 | -2 | 0 | 0.9 | -2 | 10
Cc1cc(C(=O)CN2C(=O)NC3(CCCc4ccccc43)C2=O)c(C)n1Cc1cccs1 (stereo not given) | 1 | -3 | 1 | 0.6 | -3 | 44
CCOc1ccccc1-n1c(SCC(N)=O)nc2ccccc2c1=O | 0.4 | 4 | 59* | 0.6 | 0 | 43
O=C(O)Cn1nnn(-c2ccccc2)c1=S | 1.1 | 1 | -6 | 1.1 | -8 | -12
CCOc1ccc(CN2CCC(C(=O)N3CCN(c4ccccc4F)CC3)CC2)cc1OC | 1.2 | 0 | -15 | 1 | 6 | -4
COC(=O)c1ccccc1NC(=O)Cn1cnc2cc(C)c(C)cc21 | 0.6 | 1 | 42 | 0.8 | 8 | 16
CCOC(=O)C1C(=O)C=C(c2ccc(NS(C)(=O)=O)cc2)CC1c1ccco1 (stereo not given) | 0.8 | . | 21 | 0.2 | . | 75*
O=C(c1cccc(F)c1)N1CCC(N2CCOCC2)CC1 | 0.4 | -5 | 56* | 0.9 | -7 | 11
COC(=O)C1C(=O)OC(C)(C)C1C(C)C(=O)c1ccccc1 (stereo not given) | 0.2 | -2 | 79* | 0.8 | -24 | 19

From PubChem
